# Screening data from PubChem BioAssay.
# T cruzi growth-1: inhibitors of T. cruzi proliferation | T. cruzi beta-gal in NIH3T3, GalScreen luminescence, 90 h | inhibition, % at 8.34 µM | 77,000 compounds, 5.9% hits | AID 624255;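 active = mean inhibition above about 93%, with at least 55% of replicates each passing it, limit read from the data, passing the limit was not always enough; inconclusive = only one of those two conditions holds; inactive = neither condition holds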
# Pf Dd2 inh: inhibitors of Plasmodium falciparum Dd2 growth | 94,000 compounds, 2.3% hits | activity change, % at 10 µM | P. falciparum Dd2 growth, SYBR Green, 72 h; hits give low values; in the data active = activity change below about -80%; inconclusive = no clear call, values can overlap the other calls
# C diff growth: blocks growth of Clostridium difficile | Clostridium difficile clinical isolate growth, OD600, 24 h; hits give low values | growth activity, negative = inhibition, % at 16 µg/mL (by protocol) | 86,000 compounds, 0.25% hits | AID 1259249;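 active = mean growth activity at or below -80% and every replicate also at or below -80%; inconclusive = mean at or below -80% but some replicate above -80%; inactive = mean growth activity above -80%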
# T cruzi growth-2: inhibitors of T. cruzi proliferation; T. cruzi beta-gal in NIH3T3, GalScreen luminescence, 90 h; shares compounds with T cruzi growth-1; 5,600 compounds, 72% hits; inhibition, % at 8.35 µM; AID 651739;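 active = mean replicate inhibition above about 95% and at least 55% of replicates individually reaching it, limit read from the data; inconclusive = only one of the two criteria is met; inactive = neither criterion is met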
# T cruzi growth-3: blocks T. cruzi growth in NIH3T3 host cells; shares compounds with T cruzi growth-1; T. cruzi beta-gal in NIH3T3, GalScreen luminescence, 90 h; inhibition, % at 2.09 µM; 5,600 compounds, 21% hits; AID 651740;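 active = mean inhibition above about 95%, with at least 55% of replicates also reaching it, limit read from the data; inconclusive = meets just one of the two conditions; inactive = meets neither condition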
# NIH3T3 tox: cytotoxicity in mouse NIH/3T3 fibroblasts. shares compounds with T cruzi growth-1. NIH/3T3 viability, CellTiter-Glo ATP luminescence, 90 h. cytotoxicity (signal decrease), % at 8.35 µM. 5,600 compounds, 14% hits. AID 651742;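 active = mean signal decrease across replicates above about 35% based on untreated-well scatter, with enough replicates individually passing, limit read from the data; inconclusive = no rule stated though some were filed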
# 3T3 cytotox 2: NIH/3T3 (mouse) viability loss; 5,600 compounds, 56% hits; inhibition, % at 24.9 µM; AID 651744; NIH/3T3 viability, CellTiter-Glo ATP luminescence, 90 h; shares compounds with T cruzi growth-1;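 active = mean loss of cell viability signal at or above a set limit, and enough replicates individually reaching it; inconclusive = meets only the mean limit or only the replicate share; inactive = meets neither condition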
# Hits are given with their value; n = inactive; u = inconclusive; x = no result given. In the library only some 6.8% were active in any assay of this set; here they are far more common.
SMILES,T cruzi growth-1,Pf Dd2 inh,C diff growth,T cruzi growth-2,T cruzi growth-3,NIH3T3 tox,3T3 cytotox 2
O=C(c1cccc(F)c1)N1CCCCN2[C@@H](CO)[C@H](c3ccc(/C=C/c4ccccc4)cc3)[C@@H]2C1,111,n,n,103,n,45,103
CCCC#Cc1ccc2c(c1)O[C@H](CN(C)C(=O)Nc1ccc(OC)cc1)[C@H](C)CN([C@@H](C)CO)S2(=O)=O,n,n,n,x,x,x,x
COc1ccc(-c2cnc3c(c2)C(=O)N([C@H](C)CO)C[C@@H](C)[C@@H](CN(C)C(=O)Cc2cccnc2)O3)cc1,x,n,n,x,x,x,x
COc1ccc2c3c([nH]c2c1)[C@@H](CO)N(C(=O)NC(C)C)CC31CCN(C(=O)c2cccnc2)CC1,x,n,n,x,x,x,x
COc1ccc(C#Cc2ccc3c(c2)O[C@@H](CN(C)C(=O)NC2CCCCC2)[C@H](C)CN([C@@H](C)CO)S3(=O)=O)cc1,u,n,n,100.1,98.6,n,n
C[C@H](CO)N1C[C@H](C)[C@@H](CN(C)Cc2ccc(Oc3ccccc3)cc2)Oc2ccc(NC(=O)NC3CCCCC3)cc2C1=O,n,n,n,x,x,x,x
Cc1ccccc1-c1ccc([C@H]2[C@H](CO)N3CCCCN(S(C)(=O)=O)C[C@@H]23)cc1,108.9,n,n,95.8,n,n,35.5
COc1ccc(-c2ccc3c(c2)O[C@@H](CN(C)C(=O)Nc2ccccc2F)[C@@H](C)CN([C@H](C)CO)S3(=O)=O)cc1,97,-86,n,106,n,48,39
Cc1cccc(S(=O)(=O)N2CCCCN3[C@H](C2)[C@H](c2ccc(-c4ccccc4)cc2)[C@@H]3CO)c1,n,n,n,x,x,x,x
Cc1ccc(S(=O)(=O)Nc2ccc3c(c2)CC(=O)N([C@H](C)CO)C[C@@H](C)[C@H](CN(C)S(=O)(=O)c2ccc(F)cc2)O3)cc1,n,n,n,x,x,x,x
C[C@@H]1CN([C@@H](C)CO)S(=O)(=O)c2ccc(Br)cc2O[C@H]1CN(C)S(=O)(=O)c1cccc(F)c1,107,n,n,111,n,n,68
COc1ccc2c3c([nH]c2c1)[C@H](CO)N(Cc1ccccc1F)CC31CN(C(=O)C2CCOCC2)C1,x,n,n,x,x,x,x
C[C@H](CO)N1C[C@H](C)[C@H](CN(C)S(=O)(=O)c2ccc(F)cc2)Oc2cc(-c3cccc(F)c3)ccc2S1(=O)=O,124,n,n,98,n,n,54
COc1ccc(S(=O)(=O)Nc2ccc3c(c2)C(=O)N([C@@H](C)CO)C[C@H](C)[C@H](CN(C)S(=O)(=O)c2cccs2)OCCCC[C@@H](C)O3)cc1,n,n,n,x,x,x,x
C[C@@H]1CN([C@H](C)CO)C(=O)c2cc(NC(=O)c3ccncc3)ccc2O[C@@H](C)CCCCO[C@H]1CN(C)Cc1ccncc1,n,n,n,x,x,x,x
CN1c2ccc(C3=CCCCC3)cc2[C@@H]2[C@@H](CCN2S(=O)(=O)c2ccc(F)cc2)[C@H]1CO,n,n,n,x,x,x,x
C[C@H]1CN([C@@H](C)CO)C(=O)c2cccc(NC(=O)NC3CCCCC3)c2O[C@H]1CN(C)Cc1ccc(C(=O)Nc2ccccc2N)cc1,u,n,x,100.9,u,n,u
N#C[C@@H]1N[C@@H](CO)[C@H]1c1ccc(C#Cc2ccc(F)cc2)cc1,u,n,n,n,n,n,n
C[C@@H]1CN([C@@H](C)CO)C(=O)c2cc(NS(=O)(=O)c3ccc(Cl)cc3)ccc2O[C@@H]1CN(C)CC1CC1,n,n,n,x,x,x,x
C[C@@H]1CCCCO[C@H](CN(C)Cc2ccncc2)[C@H](C)CN([C@H](C)CO)C(=O)c2cc(NS(=O)(=O)c3cccs3)ccc2O1,n,n,n,x,x,x,x
C[C@@H]1CN([C@@H](C)CO)C(=O)CCCn2cc(nn2)CO[C@@H]1CN(C)Cc1ccc(C(=O)O)cc1,x,n,n,x,x,x,x
COC(=O)C[C@H]1CC[C@@H]2[C@@H](COc3ccc(NC(=O)c4ccc(F)c(F)c4)cc3C(=O)N2C)O1,n,n,n,x,x,x,x
Cc1ccccc1-c1ccc([C@H]2[C@H]3CN(C(=O)c4ccc(F)cc4)CC(=O)N3[C@H]2CO)cc1,x,n,n,x,x,x,x
CCCNC(=O)N(C)C[C@@H]1Oc2ncc(-c3ccc(OC)cc3)cc2C(=O)N([C@H](C)CO)C[C@@H]1C,n,n,n,x,x,x,x
C[C@H](CO)N1C[C@H](C)[C@@H](CN(C)S(=O)(=O)c2ccc(F)cc2)OCCCC[C@H](C)Oc2ccc(NS(=O)(=O)c3ccc(Cl)cc3)cc2C1=O,100,n,n,u,u,48,27
